# Assay outcomes as filed in PubChem.
# FBPA Giardia inh – qHTS Assay for Inhibitors of Fructose-1,6-bisphosphate Aldolase from Giardia Lamblia. actives 0.71% (n = 290,000). Potency, µM (doses to about 59.6 µM), most hits filed as inhibitors. A8B2U2. purified Giardia FBPA; further: nearly all actives have a fitted effect of over 55% in size
# Target sequence (A8B2U2 whole entry, looked up): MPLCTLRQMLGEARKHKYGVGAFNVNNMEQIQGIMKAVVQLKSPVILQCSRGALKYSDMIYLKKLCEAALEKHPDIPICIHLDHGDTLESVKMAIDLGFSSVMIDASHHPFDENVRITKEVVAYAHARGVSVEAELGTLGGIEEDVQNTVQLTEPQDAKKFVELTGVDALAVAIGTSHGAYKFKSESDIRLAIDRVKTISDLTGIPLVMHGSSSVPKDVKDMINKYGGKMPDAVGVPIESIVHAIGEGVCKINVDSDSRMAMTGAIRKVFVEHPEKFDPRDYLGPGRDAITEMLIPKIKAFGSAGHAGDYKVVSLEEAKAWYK
#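 Giardia FBPA (40 nM reagent) was preincubated 10 min at RT with compound (up to 57.5 uM final), then substrate plus GAPDH/TPI/NAD/arsenate coupling system with diaphorase/resazurin was added; resorufin fluorescence (525/598 nm) was read after 20 min.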
# LmPK inhibitor – qHTS Assay for Inhibitors of Leishmania Mexicana Pyruvate Kinase (LmPK) | purified LmPK, Kinase-Glo ATP luminescence, 1 h | Potency, µM (doses to about 57.5 µM), hits mostly inhibitors | actives 0.37% (n = 290,000) | AID 1721, 2009
#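 Screened at intermediate enzyme activity to detect both inhibitors and activators: LmPK at 0.1 nM, with a 0.5 nM enzyme column as activation reference. PEP 0.5 mM, ADP 0.1 mM; ATP detected by luminescence after 1 h.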
# Shiga inhibitor – A qHTS for Small Molecule Inhibitors of Shiga Toxin; Vero cells, Shiga toxin protein synthesis inhibition reporter; inhibition, % at 38.7 µM; actives 9.2% (n = 290,000); in the data active means inhibition mostly above about 28%, no sharp cut-off; inactive means mostly below about 43%
# RE007 growth inh – qHTS Assay for Inhibitors of the HIV-1 protein Vpr; S. pombe RE007 Vpr strain, BacTiter-Glo ATP luminescence, 24 h; Potency, µM (titrated, usually from 92.2 µM), most hits filed as inhibitors; actives 0.21% (n = 360,000); active means well fitted falling curve with a large enough effect; inconclusive means small, poorly fitted or top-dose-only effect; inactive means no such curve, though single readings can be large or run the other way; further: nearly all actives have a fitted effect of over 50% in size
#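 Fission yeast strain RE007, carrying one chromosomally integrated HIV-1 vpr copy, was seeded at OD 0.01 in PMG+AL medium with 23 nL pinned compound. After 24 h at 30 °C and 99% humidity, viability was read by BacTiter-Glo luminescence.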
# TbPYK inhibitor – qHTS of Trypanosoma Brucei Inhibitors. TbPYK enzyme, Kinase-Glo Plus ATP luminescence, 45 min. Potency, µM (titrated, usually from 76.8 µM), actives largely listed as inhibitors. actives 0.12% (n = 410,000). AID 624173, 2012; further: nearly all actives have a fitted effect of over 50% in size
#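 Enzyme and substrate buffer are dispensed first and compound is pin-transferred. ADP at 130 uM final then starts the reaction, which runs 45 min at room temperature. Detection reagent is added for 10 min before luminescence is imaged.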
# Cycloheximide cs – Cycloheximide Counterscreen for Small Molecule Inhibitors of Shiga Toxin | cell reporter, cycloheximide protein synthesis inhibition counterscreen | max response, % | actives 12% (n = 300,000); in the data active means max response mostly above about 13%, no sharp cut-off; inactive means mostly below about 14%; further: read at 38.3 µM for the half of the compounds with a filed dose
# Numbers stand for hits; – = inactive; ? = inconclusive; · = no result given; + = active, no number; [ ] = dose if it differs, or a comment. The full list was thinned out, with hits kept by preference. Unless noted, the call rests on the fitted dose curve; in most records, active means well fitted curve in the direction sought with a large enough effect; inconclusive means small, poorly fitted or top-dose-only effect, or another doubt; inactive means no such curve, though single readings can be large; an effect the other way counts as inactive or inconclusive.
SMILES,FBPA Giardia inh,LmPK inhibitor,Shiga inhibitor,RE007 growth inh,TbPYK inhibitor,Cycloheximide cs
Cc1ccc(-c2ccc(C(=O)O)c(C)n2)cc1,–,–,–,–,–,–
COc1ccc(C(=O)c2cnc(/N=C/N(C)C)s2)cc1,–,–,+,–,–,41.8
CN(C)C(=O)Oc1ccc(OC(=O)c2ccccc2)cc1,–,13µM,20,–,?,39
CN(Cc1ccccc1)C(=O)Nc1ccc2c(c1)N(C)C(=O)c1ccccc1S2,·,·,·,·,–,·
COC(=O)[C@@]1(C(C)C)N=C(c2cc(OC)c(OC)c(OC)c2)[C@]2(O1)C(=O)Nc1ccccc12,·,·,·,–,–,·
COc1ccc(-c2noc(CNC(=O)CCCN3C(=O)[C@H]4CC=CC[C@H]4C3=O)n2)cc1,–,–,–,–,–,18
COCCNC(=S)N/N=C(\C)c1ccccc1OC,–,–,–,–,–,–
Cc1ccccc1NC(=O)N(O)C1(C#N)CCCCC1,·,·,·,–,–,·
c1ccc(N/N=C(\Cc2nc3ccccc3[nH]2)c2ccccc2)cc1,–,–,48,–,–,52
COc1ccc(C2C=C(c3ccc(Br)cc3)Nc3nnnn32)c(OC)c1 (configuration not stated),·,·,66,·,–,33
Cc1cccc(Nc2nn3c(=O)c4ccccc4nc3s2)c1,–,–,55,–,–,–
COC(=O)[C@@H](C)NC(=O)c1ccc2oc(CCc3ccccc3)nc2c1,–,–,30.7,–,–,50.8
CSc1cccc(NC(=O)CN2C(=O)COc3ccc(S(=O)(=O)N4CCC(C)CC4)cc32)c1,·,·,·,·,–,·
c1ccc2c(N3CCNCC3)nc(-c3ccc4c(c3)OCO4)nc2c1,–,·,·,·,·,·
CSc1ncccc1C(=O)Nc1nc2c(C)cccc2s1,–,–,–,–,–,–
CC(=O)C1=C(C)NC(SCC(=O)c2ccccc2)=C(C#N)C1c1ccco1 (configuration not stated),?,–,–,·,·,–
Cc1ccccc1/C=N\NC(=O)c1ccc(Cn2cccn2)o1,–,–,–,–,–,–
CC(NC(=O)COc1ccc(Br)cc1)C1CCCO1 (configuration not stated),·,–,–,–,–,–
O=C(NCc1ccc2c(c1)OCO2)c1cc(COc2c(F)cccc2F)on1,–,–,–,–,–,37
COc1cccc(NC(=O)N(CCC(C)C)C2CCN(C(C)C)CC2)c1,·,·,·,·,–,·
CC(=O)c1ccc(N2CCN(S(=O)(=O)c3ccc4c(c3)CC(C)N4C(=O)C3CCC3)CC2)cc1 (configuration not stated),·,·,·,·,–,·
CCCCOc1ccc(S(=O)(=O)NC(=O)C2(C)CCN2C(=O)Cc2cccs2)cc1 (configuration not stated),·,·,·,–,–,·
CN1CCN(c2ccc(NC(=O)c3ccc(C(F)(F)F)cc3)cn2)CC1,–,–,–,–,–,–
Cc1cccc(NC(=O)N2CCN(Cc3ccccc3)CC2)c1,–,–,+,–,–,21.1
O=C(Nc1ccc2nc3n(c(=O)c2c1)CCCC3)c1ccccc1F,–,–,70,–,–,31
SMILES,FBPA Giardia inh,LmPK inhibitor,Shiga inhibitor,RE007 growth inh,TbPYK inhibitor,Cycloheximide cs
CC(NC(=O)C1CCN(C(=O)Nc2ccccc2)CC1)c1ccc(Cl)cc1 (configuration not stated),·,·,·,–,–,·
O=C1CC(C(=O)N2CCc3ccccc32)CN1c1ccccc1 (configuration not stated),–,–,–,–,–,–
COc1ccccc1C(=O)OCc1cc(=O)n2c(C)csc2n1,·,·,·,·,–,·
Cc1ccc(C)c(C(=O)COc2ncnc3ccccc23)c1,–,–,70.2,–,–,–
Cc1ccc(O)c(C2=NCCNC(C(F)(F)F)=C2)c1,–,–,–,–,–,–
CCN(CC)c1ccc(/C=C2\C(=O)c3ccc(C(=O)O)cc3C2=O)cc1,–,–,+,–,25µM,130
CCOc1ccc(C(=O)Nc2ccc3c(c2)CCCN3S(=O)(=O)c2ccc(C)cc2)cc1,·,·,·,·,–,·
O=C(CCc1nc(-c2ccccc2Cl)no1)Nc1cccnc1,–,–,–,–,–,–
CN1CCN(CC(=O)Nc2ccc(OCc3ccccc3)cc2)CC1,–,–,–,·,·,36.0
O=C(O)c1ccc(N/C(=N\S(=O)(=O)c2ccc(Cl)cc2)c2ccccc2)cc1,–,–,–,–,–,–
CCOC(CCNC(=O)c1cn(CC(C)C)c(=O)c2c1c1ccccc1n2C)OCC,–,–,–,–,–,–
CN(C)c1ccc(/C=C2\CCCCC2=O)cc1,–,–,–,–,–,14
CC1CC1C(=O)Nc1nc(-c2ccccc2)cs1 (configuration not stated),–,–,84,?,–,39
CC(=O)NS(=O)(=O)c1ccc(NC(=O)[C@@H]2CCCN2S(=O)(=O)c2ccc(Cl)cc2)cc1,·,·,·,–,–,·
Cc1ccccc1NC(=O)c1ccccc1O,–,–,–,?,–,24
CC(=O)N(CN1C(=O)c2ccccc2C1=O)c1cccc(C)c1,–,–,–,–,–,–
CN(C)c1ccc(-c2csc(C(C)(O)c3ccc(F)c(F)c3)n2)cc1 (configuration not stated),·,·,·,–[18.4 µM],–,·
Cc1ccc(-c2nnn(CCC(=O)NC3CCCC3)n2)cc1,–,–,–,–,–,17.0
CCOC(=O)/C(C#N)=C1\SS/C(=C(/C#N)C(=O)OCC)S1,?,–,50,·,·,35
O=C(/C=C/c1ccccc1)c1ccc(O)cc1,–,·,·,·,·,·
Cc1ccc(-c2cc3nc(-c4ccccc4)cc(N)n3n2)cc1,–,–,82,–,–,38
CCc1c(O)nc(SCC(=O)Nc2nc3ccccc3s2)n(-c2ccc(C)cc2)c1=O,–,–,93.2,–,–,45.2
COc1cccc(N2CCN(C(=O)CCCn3c(=O)[nH]c4ccc(Br)cc4c3=O)CC2)c1,·,·,·,·,–,·
CCCS(=O)(=O)NC(=O)C1(C)CCCN(C(=O)c2cc(OC)ccc2Br)C1 (configuration not stated),·,·,·,–,–,·
FC(F)(F)c1cnc(COc2ccc(Cl)cc2Cl)c(Cl)c1,–,–,66,–,–,17
CCc1cc(=S)n2c([nH]c3ccccc32)c1C#N,–,–,52,–,?,–
